# Reference: paper PMC7862700, “An all-to-all approach to the identification of sequence-specific readers for epigenetic DNA modifications on cytosine”
# How the values were obtained:
# Test in all cases: DAPPL (digital affinity profiling via proximity ligation, sequencing); 10 mM Tris-HCl pH 7.5, 50 mM NaCl, 1 mM DTT, 4% glycerol, room temperature, 30 min; GST-TFs on glutathione beads, 16-mer random dsDNA library, 0.1% formaldehyde crosslink after washing; high values mean tight binding
# FEV = target: T1, FEV (Homo sapiens, UniProt Q99581 1-238); conditions: protein: recombinant; tags: N-terminal GST; dsDNA, one strand shown
# T1 sequence: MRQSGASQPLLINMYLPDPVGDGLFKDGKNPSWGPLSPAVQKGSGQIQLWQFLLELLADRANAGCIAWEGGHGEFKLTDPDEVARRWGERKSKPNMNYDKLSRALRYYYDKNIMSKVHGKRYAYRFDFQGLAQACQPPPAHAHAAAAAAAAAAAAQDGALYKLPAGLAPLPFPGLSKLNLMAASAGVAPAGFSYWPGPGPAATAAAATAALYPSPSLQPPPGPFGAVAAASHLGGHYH
# Summary of the method: (§1)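 Binding signal is given per hexamer as its read frequency for a factor divided by its frequency in the tag-only sample. GST-fused human transcription factors were expressed in yeast, captured on glutathione beads, barcoded with DNA and pooled with that sample, then incubated with 200 nmole of a 16-mer random double-stranded DNA library in Tris/NaCl/DTT/glycerol buffer for 30 min at room temperature. The pools were then washed, crosslinked, proximity-ligated, amplified by PCR and sequenced on an Illumina NextSeq500.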
# ETV5 = ETV5 (Homo sapiens, UniProt P41161 1-510); conditions: protein: recombinant; tags: N-terminal GST; dsDNA, one strand shown
# Summary of the method: as §1
# HSF1 = HSF1 (Homo sapiens, UniProt Q00613 1-529); conditions: protein: recombinant; tags: N-terminal GST; chain copies: 3; dsDNA, one strand shown
# Summary of the method: as §1
# SPIC = target: T2, SPIC (Homo sapiens, UniProt Q8N5J4 1-248); conditions: protein: recombinant; tags: N-terminal GST; dsDNA, one strand shown
# T2 sequence: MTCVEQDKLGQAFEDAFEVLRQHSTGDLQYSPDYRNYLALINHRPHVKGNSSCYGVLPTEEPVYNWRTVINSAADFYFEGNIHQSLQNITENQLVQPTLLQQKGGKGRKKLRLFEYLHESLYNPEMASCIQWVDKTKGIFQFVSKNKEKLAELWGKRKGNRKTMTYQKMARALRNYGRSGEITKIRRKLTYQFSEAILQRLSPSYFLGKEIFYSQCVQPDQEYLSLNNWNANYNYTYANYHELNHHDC
# Summary of the method: as §1
# ELF4 = ELF4 (Homo sapiens, UniProt Q99607 1-663); conditions: protein: recombinant; tags: N-terminal GST; dsDNA, one strand shown
# Summary of the method: as §1
# ELK4 = target: T3, ELK4 (Homo sapiens, UniProt P28324-2 1-405); conditions: protein: recombinant; tags: N-terminal GST; dsDNA, one strand shown
# T3 sequence: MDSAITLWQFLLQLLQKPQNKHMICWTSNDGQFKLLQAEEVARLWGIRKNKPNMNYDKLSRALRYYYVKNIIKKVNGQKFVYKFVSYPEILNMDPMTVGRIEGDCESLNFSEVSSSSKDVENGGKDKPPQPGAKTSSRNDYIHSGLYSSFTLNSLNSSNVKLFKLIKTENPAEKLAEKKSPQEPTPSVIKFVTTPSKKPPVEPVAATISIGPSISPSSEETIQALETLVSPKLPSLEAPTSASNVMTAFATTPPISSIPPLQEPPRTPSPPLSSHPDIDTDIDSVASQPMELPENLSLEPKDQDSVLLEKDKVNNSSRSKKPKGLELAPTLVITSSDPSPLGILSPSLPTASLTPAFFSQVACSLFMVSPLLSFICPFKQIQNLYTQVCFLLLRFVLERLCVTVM
# Summary of the method: as §1
# ETV2 = target: T4, ETV2 (Homo sapiens, UniProt O00321 1-342); conditions: protein: recombinant; tags: N-terminal GST; dsDNA, one strand shown
# T4 sequence: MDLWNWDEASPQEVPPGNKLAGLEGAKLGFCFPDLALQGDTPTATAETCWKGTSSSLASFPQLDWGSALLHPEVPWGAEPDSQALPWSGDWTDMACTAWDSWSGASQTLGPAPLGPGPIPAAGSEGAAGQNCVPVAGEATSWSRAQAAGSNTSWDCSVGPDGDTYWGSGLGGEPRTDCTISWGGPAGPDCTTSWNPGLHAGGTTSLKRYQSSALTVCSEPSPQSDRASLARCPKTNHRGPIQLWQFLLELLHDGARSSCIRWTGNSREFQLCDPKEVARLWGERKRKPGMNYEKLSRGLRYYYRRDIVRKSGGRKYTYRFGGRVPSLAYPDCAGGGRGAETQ
# Summary of the method: as §1
# ELF3 = target: T5, ELF3 (Homo sapiens, UniProt P78545 1-371); conditions: protein: recombinant; tags: N-terminal GST; dsDNA, one strand shown
# T5 sequence: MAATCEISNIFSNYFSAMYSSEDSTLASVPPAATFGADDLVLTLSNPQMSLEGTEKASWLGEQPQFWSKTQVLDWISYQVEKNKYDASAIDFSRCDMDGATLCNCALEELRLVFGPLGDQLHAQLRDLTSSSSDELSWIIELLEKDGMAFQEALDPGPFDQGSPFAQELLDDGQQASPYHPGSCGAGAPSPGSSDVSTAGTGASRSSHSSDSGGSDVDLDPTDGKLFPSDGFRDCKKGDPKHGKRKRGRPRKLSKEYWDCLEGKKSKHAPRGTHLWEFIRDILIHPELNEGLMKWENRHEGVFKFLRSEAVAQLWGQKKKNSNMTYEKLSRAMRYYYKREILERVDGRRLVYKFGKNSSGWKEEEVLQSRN
# Summary of the method: as §1
# CRX = CRX (Homo sapiens, UniProt O43186 1-299); conditions: protein: recombinant; tags: N-terminal GST; dsDNA, one strand shown
# Summary of the method: as §1
# ETV1 = ETV1 (Homo sapiens, UniProt P50549 1-477); conditions: protein: recombinant; tags: N-terminal GST; dsDNA, one strand shown
# Summary of the method: as §1
# ERF = target: T6, ERF (Homo sapiens, UniProt P50548 1-548); conditions: protein: recombinant; tags: N-terminal GST; dsDNA, one strand shown
# T6 sequence: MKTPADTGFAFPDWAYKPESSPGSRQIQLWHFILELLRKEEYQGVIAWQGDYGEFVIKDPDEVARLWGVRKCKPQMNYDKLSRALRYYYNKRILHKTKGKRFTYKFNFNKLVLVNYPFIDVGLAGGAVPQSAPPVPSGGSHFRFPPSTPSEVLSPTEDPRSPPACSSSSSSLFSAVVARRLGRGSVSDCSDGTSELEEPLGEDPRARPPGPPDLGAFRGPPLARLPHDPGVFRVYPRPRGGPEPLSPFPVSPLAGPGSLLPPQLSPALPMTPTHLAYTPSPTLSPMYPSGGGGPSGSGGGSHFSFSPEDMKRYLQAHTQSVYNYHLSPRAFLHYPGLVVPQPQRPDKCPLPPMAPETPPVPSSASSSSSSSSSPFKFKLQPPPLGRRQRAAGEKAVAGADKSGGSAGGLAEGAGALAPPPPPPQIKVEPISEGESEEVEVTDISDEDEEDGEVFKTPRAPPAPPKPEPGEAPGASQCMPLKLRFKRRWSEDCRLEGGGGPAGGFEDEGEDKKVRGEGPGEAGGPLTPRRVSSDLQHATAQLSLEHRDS
# Summary of the method: as §1
# ETV3L = target: T7, ETV3L (Homo sapiens, UniProt Q6ZN32 1-361); conditions: protein: recombinant; tags: N-terminal GST; dsDNA, one strand shown
# T7 sequence: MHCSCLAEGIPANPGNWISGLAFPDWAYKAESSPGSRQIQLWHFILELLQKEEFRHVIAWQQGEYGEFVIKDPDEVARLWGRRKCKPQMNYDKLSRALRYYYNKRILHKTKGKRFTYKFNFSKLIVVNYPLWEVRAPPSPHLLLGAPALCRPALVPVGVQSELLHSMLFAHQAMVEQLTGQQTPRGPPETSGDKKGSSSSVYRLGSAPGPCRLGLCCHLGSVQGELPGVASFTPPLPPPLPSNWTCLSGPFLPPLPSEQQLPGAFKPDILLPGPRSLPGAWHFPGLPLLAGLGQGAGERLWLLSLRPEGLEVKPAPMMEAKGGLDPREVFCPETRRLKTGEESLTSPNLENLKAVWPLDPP
# Summary of the method: as §1
# ETS2 = target: T8, ETS2 (Homo sapiens, UniProt P15036 1-469); conditions: protein: recombinant; tags: N-terminal GST; dsDNA, one strand shown
# T8 sequence: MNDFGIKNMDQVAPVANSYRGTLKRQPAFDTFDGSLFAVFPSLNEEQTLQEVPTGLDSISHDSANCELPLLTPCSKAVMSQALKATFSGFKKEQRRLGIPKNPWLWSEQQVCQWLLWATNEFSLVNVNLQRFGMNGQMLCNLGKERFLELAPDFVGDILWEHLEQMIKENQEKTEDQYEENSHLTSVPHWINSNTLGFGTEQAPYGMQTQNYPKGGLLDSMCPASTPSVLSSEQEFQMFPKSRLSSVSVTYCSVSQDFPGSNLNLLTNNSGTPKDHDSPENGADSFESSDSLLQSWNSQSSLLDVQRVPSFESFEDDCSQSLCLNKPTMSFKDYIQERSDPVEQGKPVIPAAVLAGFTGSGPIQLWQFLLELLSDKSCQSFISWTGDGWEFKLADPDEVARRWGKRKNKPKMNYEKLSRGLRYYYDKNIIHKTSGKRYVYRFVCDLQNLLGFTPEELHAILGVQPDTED
# Summary of the method: as §1
# SPDEF = target: T9, SPDEF (Homo sapiens, UniProt O95238 1-335); conditions: protein: recombinant; tags: N-terminal GST; dsDNA, one strand shown
# T9 sequence: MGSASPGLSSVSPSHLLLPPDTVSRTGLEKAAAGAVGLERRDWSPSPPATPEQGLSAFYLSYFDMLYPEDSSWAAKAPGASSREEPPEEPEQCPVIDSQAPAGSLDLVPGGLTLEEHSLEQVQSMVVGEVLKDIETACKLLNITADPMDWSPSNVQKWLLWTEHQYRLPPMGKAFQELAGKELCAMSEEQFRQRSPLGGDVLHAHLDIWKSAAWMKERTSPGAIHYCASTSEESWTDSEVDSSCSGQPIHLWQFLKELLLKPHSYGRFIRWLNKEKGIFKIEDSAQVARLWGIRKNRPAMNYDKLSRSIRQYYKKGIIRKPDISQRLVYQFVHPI
# Summary of the method: as §1
# ETV7 = target: T10, ETV7 (Homo sapiens, UniProt Q9Y603 1-341); conditions: protein: recombinant; tags: N-terminal GST; dsDNA, one strand shown
# T10 sequence: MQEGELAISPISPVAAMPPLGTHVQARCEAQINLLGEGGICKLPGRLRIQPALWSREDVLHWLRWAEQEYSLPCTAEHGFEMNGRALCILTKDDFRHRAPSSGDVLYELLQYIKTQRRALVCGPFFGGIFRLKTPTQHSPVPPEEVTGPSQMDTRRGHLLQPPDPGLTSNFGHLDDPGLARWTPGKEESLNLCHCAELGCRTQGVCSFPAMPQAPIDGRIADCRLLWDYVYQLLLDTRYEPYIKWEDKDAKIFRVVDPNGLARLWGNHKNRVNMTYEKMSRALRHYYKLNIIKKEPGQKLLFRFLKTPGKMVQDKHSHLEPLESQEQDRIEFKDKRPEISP
# Summary of the method: as §1
# ELF5 = target: T11, ELF5 (Homo sapiens, UniProt Q9UKW6-2 1-255); conditions: protein: recombinant; tags: N-terminal GST; dsDNA, one strand shown
# T11 sequence: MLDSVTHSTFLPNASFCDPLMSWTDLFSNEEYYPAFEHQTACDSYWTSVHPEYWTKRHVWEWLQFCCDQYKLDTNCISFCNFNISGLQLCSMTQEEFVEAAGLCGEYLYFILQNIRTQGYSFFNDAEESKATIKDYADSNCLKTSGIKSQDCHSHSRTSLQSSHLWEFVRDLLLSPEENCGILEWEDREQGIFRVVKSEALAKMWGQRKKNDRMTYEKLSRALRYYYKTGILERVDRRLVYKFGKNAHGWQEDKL
# Summary of the method: as §1
# ETV3 = target: T12, ETV3 (Homo sapiens, UniProt P41162-2 1-143); conditions: protein: recombinant; tags: N-terminal GST; dsDNA, one strand shown
# T12 sequence: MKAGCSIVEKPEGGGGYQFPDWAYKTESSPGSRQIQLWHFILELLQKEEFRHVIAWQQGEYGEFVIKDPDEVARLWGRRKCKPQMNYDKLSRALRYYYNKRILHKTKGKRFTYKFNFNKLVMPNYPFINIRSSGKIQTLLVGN
# Summary of the method: as §1
# ETV6 = ETV6 (Homo sapiens, UniProt P41212 1-452); conditions: protein: recombinant; tags: N-terminal GST; dsDNA, one strand shown
# Summary of the method: as §1
# Sequence of HSF1 (Q00613 whole entry): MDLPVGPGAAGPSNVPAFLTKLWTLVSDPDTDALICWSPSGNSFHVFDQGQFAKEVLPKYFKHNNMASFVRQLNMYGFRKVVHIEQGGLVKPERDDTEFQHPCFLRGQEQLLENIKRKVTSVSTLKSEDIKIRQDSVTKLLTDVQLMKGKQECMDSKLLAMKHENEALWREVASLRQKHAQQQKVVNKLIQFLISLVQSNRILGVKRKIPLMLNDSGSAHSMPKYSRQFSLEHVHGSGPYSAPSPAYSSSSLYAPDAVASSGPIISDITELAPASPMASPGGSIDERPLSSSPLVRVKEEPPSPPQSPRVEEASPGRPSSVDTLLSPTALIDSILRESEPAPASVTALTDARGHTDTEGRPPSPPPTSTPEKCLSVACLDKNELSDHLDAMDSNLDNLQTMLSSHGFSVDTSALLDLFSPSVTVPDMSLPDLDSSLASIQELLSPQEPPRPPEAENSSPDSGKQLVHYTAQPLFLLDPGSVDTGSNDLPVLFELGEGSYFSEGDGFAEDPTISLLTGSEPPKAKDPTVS
# Sequence of ETV6 (P41212 whole entry): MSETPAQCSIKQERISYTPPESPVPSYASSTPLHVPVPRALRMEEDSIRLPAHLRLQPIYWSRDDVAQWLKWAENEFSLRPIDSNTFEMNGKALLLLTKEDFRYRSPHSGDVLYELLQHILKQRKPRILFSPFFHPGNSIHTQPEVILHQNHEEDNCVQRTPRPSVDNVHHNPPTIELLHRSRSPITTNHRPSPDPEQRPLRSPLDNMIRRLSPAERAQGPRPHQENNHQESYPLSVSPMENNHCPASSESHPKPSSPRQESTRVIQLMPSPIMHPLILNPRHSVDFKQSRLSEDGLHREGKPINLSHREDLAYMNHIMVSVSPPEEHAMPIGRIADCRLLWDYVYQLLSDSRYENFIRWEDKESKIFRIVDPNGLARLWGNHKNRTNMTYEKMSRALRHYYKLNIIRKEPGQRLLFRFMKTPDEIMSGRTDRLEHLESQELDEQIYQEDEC
# Sequence of ETV1 (P50549 whole entry): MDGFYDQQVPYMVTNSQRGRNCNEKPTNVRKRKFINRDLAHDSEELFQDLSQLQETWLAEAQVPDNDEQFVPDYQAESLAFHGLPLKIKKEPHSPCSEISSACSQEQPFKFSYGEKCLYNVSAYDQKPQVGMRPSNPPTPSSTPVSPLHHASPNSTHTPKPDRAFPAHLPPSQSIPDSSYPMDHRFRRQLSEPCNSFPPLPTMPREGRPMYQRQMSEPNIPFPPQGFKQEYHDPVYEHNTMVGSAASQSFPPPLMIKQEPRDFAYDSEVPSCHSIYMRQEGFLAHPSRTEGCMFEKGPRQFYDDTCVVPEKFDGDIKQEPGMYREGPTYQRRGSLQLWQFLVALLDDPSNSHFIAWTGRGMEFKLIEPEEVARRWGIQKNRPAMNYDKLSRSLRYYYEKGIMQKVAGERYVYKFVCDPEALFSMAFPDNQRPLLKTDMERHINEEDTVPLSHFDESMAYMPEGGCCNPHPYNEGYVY
# Sequence of ELF4 (Q99607 whole entry): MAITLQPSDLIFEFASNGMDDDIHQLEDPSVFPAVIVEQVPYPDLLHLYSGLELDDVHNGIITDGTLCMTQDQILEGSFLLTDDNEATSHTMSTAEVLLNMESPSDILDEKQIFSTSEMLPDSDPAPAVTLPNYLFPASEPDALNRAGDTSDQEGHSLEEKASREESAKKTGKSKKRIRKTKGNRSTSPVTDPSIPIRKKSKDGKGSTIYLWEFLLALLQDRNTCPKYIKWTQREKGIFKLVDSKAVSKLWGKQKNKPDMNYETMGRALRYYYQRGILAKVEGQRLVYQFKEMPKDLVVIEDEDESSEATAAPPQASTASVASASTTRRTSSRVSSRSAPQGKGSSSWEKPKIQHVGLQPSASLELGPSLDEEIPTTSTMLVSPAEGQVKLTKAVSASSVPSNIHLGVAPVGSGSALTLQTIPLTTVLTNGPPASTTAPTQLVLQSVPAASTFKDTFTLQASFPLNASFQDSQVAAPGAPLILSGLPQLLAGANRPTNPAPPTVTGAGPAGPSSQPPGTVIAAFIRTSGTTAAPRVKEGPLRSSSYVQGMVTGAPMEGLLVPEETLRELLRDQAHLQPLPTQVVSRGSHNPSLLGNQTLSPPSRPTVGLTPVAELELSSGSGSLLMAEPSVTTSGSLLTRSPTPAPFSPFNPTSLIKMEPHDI
# Sequence of ETV5 (P41161 whole entry): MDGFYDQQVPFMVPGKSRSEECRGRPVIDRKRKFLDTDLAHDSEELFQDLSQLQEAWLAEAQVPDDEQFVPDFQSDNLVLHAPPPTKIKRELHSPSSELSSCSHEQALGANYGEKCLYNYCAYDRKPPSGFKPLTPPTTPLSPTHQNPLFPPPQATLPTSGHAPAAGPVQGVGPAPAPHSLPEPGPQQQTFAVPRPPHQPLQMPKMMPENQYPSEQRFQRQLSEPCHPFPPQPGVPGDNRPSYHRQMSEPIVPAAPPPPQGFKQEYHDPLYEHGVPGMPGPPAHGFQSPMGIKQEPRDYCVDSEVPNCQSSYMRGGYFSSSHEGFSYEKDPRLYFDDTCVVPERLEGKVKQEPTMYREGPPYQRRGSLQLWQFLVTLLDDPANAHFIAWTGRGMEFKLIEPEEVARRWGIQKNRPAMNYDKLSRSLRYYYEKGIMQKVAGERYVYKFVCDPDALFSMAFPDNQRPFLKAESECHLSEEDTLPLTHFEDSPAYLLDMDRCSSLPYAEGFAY
# Sequence of CRX (O43186 whole entry): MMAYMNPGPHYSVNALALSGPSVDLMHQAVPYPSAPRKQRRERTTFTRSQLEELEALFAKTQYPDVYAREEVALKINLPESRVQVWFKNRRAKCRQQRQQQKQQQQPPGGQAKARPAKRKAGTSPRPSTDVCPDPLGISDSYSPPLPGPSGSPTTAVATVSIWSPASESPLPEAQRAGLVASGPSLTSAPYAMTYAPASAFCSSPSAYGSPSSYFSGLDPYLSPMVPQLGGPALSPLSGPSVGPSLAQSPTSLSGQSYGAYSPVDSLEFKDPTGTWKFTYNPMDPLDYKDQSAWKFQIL
sequence,measurement,setting,value
CTACCC,binding signal,FEV,"1.26 fold enrichment (6-mer frequency, TF over GST control)"
same,binding signal,ETV5,"1.28 fold enrichment (6-mer frequency, TF over GST control)"
same,binding signal,HSF1,"1.04 fold enrichment (6-mer frequency, TF over GST control)"
same,binding signal,SPIC,"1.47 fold enrichment (6-mer frequency, TF over GST control)"
same,binding signal,ELF4,"1.36 fold enrichment (6-mer frequency, TF over GST control)"
same,binding signal,ELK4,"1.23 fold enrichment (6-mer frequency, TF over GST control)"
same,binding signal,ETV2,"1.29 fold enrichment (6-mer frequency, TF over GST control)"
same,binding signal,ELF3,"1.3 fold enrichment (6-mer frequency, TF over GST control)"
same,binding signal,CRX,"1.08 fold enrichment (6-mer frequency, TF over GST control)"
same,binding signal,ETV1,"1.26 fold enrichment (6-mer frequency, TF over GST control)"
same,binding signal,ERF,"1.29 fold enrichment (6-mer frequency, TF over GST control)"
same,binding signal,ETV3L,"1.32 fold enrichment (6-mer frequency, TF over GST control)"
same,binding signal,ETS2,"1.38 fold enrichment (6-mer frequency, TF over GST control)"
same,binding signal,SPDEF,"1.29 fold enrichment (6-mer frequency, TF over GST control)"
same,binding signal,ETV7,"1.23 fold enrichment (6-mer frequency, TF over GST control)"
same,binding signal,ELF5,"1.29 fold enrichment (6-mer frequency, TF over GST control)"
same,binding signal,ETV3,"1.28 fold enrichment (6-mer frequency, TF over GST control)"
same,binding signal,ETV6,"1.21 fold enrichment (6-mer frequency, TF over GST control)"
